Several values for one entry are separate records, joined by “and”; a condition that tells them apart may be missing. Equal entries are not always repeated. Records with an inconclusive call do not appear. A call without a number means that no potency is given here. Values without a mark were called inactive. Activity calls are given as the source filed them. The call rests on the fitted dose curve; in most records, active means well fitted inhibition curve with a large enough effect in the repeat runs; inconclusive means weak or mixed curves; inactive means flat fitted curve, though single readings scatter.
experiment: qHTS assay to identify small molecule HDAC inhibitors (AID 1259364); conditions: HCT-116 HDAC-Glo I/II luminescence, 2 h; series mostly up to 92.4 µM; activity change, negative = inhibition: at the top concentration; further: nearly all actives have a fitted effect of over 45% in size; on activity change, negative = inhibition: top concentration of the series differs between compounds
Excerpt: U.S. Tox21 Program National Center for Advancing Translational Sciences [NCATS] NIH Chemical Genomics Center [NCGC] U.S. Environmental Protection Agency [EPA] National Institutes of Environmental Health Sciences [NIEHS] National Toxicology Program [NTP] U.S. Food and Drug Administration [FDA] Tox21 Assay Overview: Histone deacetylases (HDACs) are a group of epigenetic enzymes that regulate gene expression by histone deacetylation. HDACs are capable of introducing epigenetic modifications and such aberrations contribute to the onset and progression of several human diseases, thus making HDACs a popular therapeutic target. For identifying endogenous class I/II HDAC inhibitors a homogenous, luminogenic HDAC I/II cell based assay was used to measure the relative activity of class I and II HDACs from cells. Wild type HCT-116 cells were used to screen Tox21 libraries for identifying class I/II HDAC inhibitors.
Tox21 Assay Protocol Summary: HCT-116 cells were dispensed at 1,500 per well in 5uL of culture medium into white solid bottom 1536-well plates (Greiner Bio-One, Monroe, NC) using a Multidrop Combi (Thermo Scientific, Waltham, MA) dispenser. The assay plates were incubated at 37 C and 5% CO2 for an overnight, and then 23nL of compounds dissolved in DMSO and positive control were transferred using a Pintool station (Wako, San Diego, CA). The assay plates were incubated at 37C and 5% CO2 for 2hr. After compound treatment, 4uL of HDAC-Glo reagent (Promega Corporation, Madison, WI) was added to each well of the assay plates using Flying Reagent Dispenser (FRD, Aurora Discovery, San Diego, CA) and incubated the assay plates at room temperature for 30min. The luminescence signal was quantified using a ViewLux plate reader (Perkin Elmer, Shelton, CT).
Potency means the concentration at half of the fitted maximal effect.

| Compound | Potency | activity change, negative = inhibition [%] |
| --- | --- | --- |
| O=c1oc2ccccc2c(O)c1C(CC(O)c1ccc(-c2ccc(Br)cc2)cc1)c1ccccc1 (stereo not given) | inactive | – |
| O=S(=O)(Oc1ccc(Cl)cc1)c1ccc(Cl)cc1 | inactive | – |
| Cc1ccc(OP(=O)(Oc2ccc(C)cc2)Oc2ccc(C)cc2)cc1 | inactive | – |
| O=Cc1ccco1 | inactive | – |
| CCC(C)(C)c1ccc(O)cc1 | inactive | – |
| Oc1c(Cl)c(Cl)c(Cl)c(Cl)c1Cl | inactive | – |
| CCC(=O)O[C@H]1CC[C@H]2[C@@H]3CCC4=CC(=O)CC[C@]4(C)[C@H]3CC[C@]12C | inactive | – |
| CCN(CC)N=O | inactive | – |
| S=C1NCCN1 | inactive | – |
| c1cc(OCC2CO2)ccc1Cc1ccc(OCC2CO2)cc1 (stereo not given) | inactive | – |
| O=C(CCl)c1ccccc1 | – | -15.7 |
| Oc1cc(Cl)c(Cl)cc1Cl | inactive | – |
| CCOC(=S)S | inactive | – |
| CCCCC(CC)COC(=O)c1ccc(C(=O)OCC(CC)CCCC)c(C(=O)OCC(CC)CCCC)c1 (stereo not given) | inactive | – |
| C=C(C)C(=O)OCC1CO1 (stereo not given) | inactive | – |
| OCC(O)CO | inactive | – |
| O=C1C=CC(=O)C=C1 | inactive | – |
| CCCCCCCCCCCOC(=O)c1ccccc1C(=O)OCCCCCCCCCCC | inactive | – |
| NC(=S)Nc1ccccc1 | inactive | – |
| Cc1cc(Cl)ccc1OCCCC(=O)O | inactive | – |

| Compound | Potency | activity change, negative = inhibition [%] |
| --- | --- | --- |
| Brc1ccc(Oc2cc(Br)c(Br)cc2Br)c(Br)c1 | inactive | – |
| CC(C)C(=O)OCC(C)(C)C(OC(=O)C(C)C)C(C)C (stereo not given) | inactive | – |
| CCCCCCCCC(=O)NCc1ccc(O)c(OC)c1 | inactive | – |
| O=C(Nc1ccc(Br)cc1)c1cc(Br)cc(Br)c1O | 6.83 µM (active) and 6.11 µM (active) and 6.68 µM (active) | – |
| CCOC(=O)C(C)OC(=O)c1cc(Oc2ccc(C(F)(F)F)cc2Cl)ccc1[N+](=O)[O-] (stereo not given) | inactive | – |
| O=C(O)CC[N+](=O)[O-] | inactive | – |
| c1ccc(-c2cccc(-c3ccccc3)c2)cc1 | inactive | – |
| CCOc1cc(C=O)ccc1O | inactive | – |
| CCCCC(CC)COC(=O)Cl (stereo not given) | inactive | – |
| O=[N+]([O-])c1ccc(O)c([N+](=O)[O-])c1 | 30.8 µM (active) and 27.3 µM (active) | – |
| CC(C)c1ccc(CO)cc1 | inactive | – |
| C1=Cc2cccc3cccc1c23 | inactive | – |
| Cc1ccc2c(c1N)C(=O)c1ccccc1C2=O | 7.61 µM (active) and 9.69 µM (active) | – |
| COc1ccc(C(CN(C)C)C2(O)CCCCC2)cc1 (stereo not given) | inactive | – |
| CCN(CC)C(=O)/C(Cl)=C(\C)OP(=O)(OC)OC | inactive | – |
| CCC(CC)Nc1c([N+](=O)[O-])cc(C)c(C)c1[N+](=O)[O-] | inactive | – |
| Cc1c(COC(=O)[C@@H]2[C@H](/C=C(\Cl)C(F)(F)F)C2(C)C)cccc1-c1ccccc1 | inactive | – |
| Cc1cccc(N)c1N | – | -15.2 |
| c1nc[nH]n1 | inactive | – |
| N#CC(Br)Br | inactive | – |

— PubChem BioAssay (Tox21)
